# In the supplement of paper PMC5641865, “A screen for kinase inhibitors identifies antimicrobial imidazopyridine aminofurazans as specific inhibitors of the Listeria monocytogenes PASTA kinase PrkA” (The Journal of Biological Chemistry, 2017):
# ± gives the standard deviation of the averaged measurements.
# Tested on: Listeria monocytogenes 10403S
# Assay: growth inhibition relative to ceftriaxone-alone control; higher = stronger potentiation of ceftriaxone growth inhibition
# Conditions: 10 µM; ceftriaxone 1 ug/ml; 12 h
# 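Also: End-point A600 read in BHI broth at 37 °C with 2% DMSO, inhibition computed as (1 − OD with compound plus ceftriaxone ÷ OD with ceftriaxone only) × 100.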
row,Structure (SMILES),growth inhibition [%]
1,COC(=O)Nc1ccc(-c2nc(N3CCOCC3)c3cnn(C4CCN(Cc5cccnc5)CC4)c3n2)cc1,33.8 ± 29
2,O=C(Nc1ccc(Oc2ccc3[nH]c(NC(=O)c4ccco4)nc3c2)cc1)Nc1cc(C(F)(F)F)ccc1F,9.02 ± 5.9
3,CCn1c(-c2nonc2N)nc2c(C#CC(C)(C)O)nc(OCCNC)cc21,41.3 ± 18
4,Cc1cc(C(C)Nc2ccccc2)c2nc(N3CCOCC3)cc(=O)n2c1 (centres undefined),24.3 ± 9.5
5,COc1cc2ncnc(Nc3ccc(C)c(O)c3)c2cc1OC,-12.9 ± 9.4
6,N#Cc1cccc(Nc2nccc(-c3cnn4ncccc34)n2)c1,-0.568 ± 0.54
7,CCc1cccc(CC)c1NC(=O)N1Cc2[nH]nc(NC(=O)c3ccc(N4CCN(C)CC4)cc3)c2C1,33.1 ± 4.9
8,Cc1ccc2c(-c3ccnc(Nc4ccccc4)n3)c(-c3ccc(F)cc3)nn2n1,-6.27 ± 1.4
9,Cc1cc(O)cc(C)c1/C=C/c1cncc(C(=O)OC(C)(C)C)c1,-0.285 ± 0.11
10,c1ccc(Cc2nc3ccc(Nc4ncnc5ccccc45)cc3[nH]2)cc1,-14.5 ± 19
11,Fc1cccc(COc2ccc(Nc3ncnc4sc(-c5cccs5)cc34)cc2Cl)c1,-4.36 ± 4.4
12,CO[C@H]1C[C@@H]2CC[C@@H](C)[C@@](O)(O2)C(=O)C(=O)N2CCCC[C@H]2C(=O)O[C@H]([C@H](C)C[C@@H]2CC[C@@H](O)[C@H](OC)C2)CC(=O)[C@H](C)/C=C(\C)[C@@H](O)[C@@H](OC)C(=O)[C@H](C)C[C@H](C)/C=C/C=C/C=C/1C [Rapamycin (Sirolimus)],30.2 ± 26
13,COc1ccc(-c2coc3ncnc(N)c23)cc1,8.14 ± 12
14,Cc1ccc(C(=O)Nc2ccc(CN3CCN(C)CC3)c(C(F)(F)F)c2)cc1C#Cc1cnc2cccnn12,94.4 ± 3.5
